# Laboratory results taken from the supplement of paper PMC9262897, “Low-cost anti-mycobacterial drug discovery using engineered E. coli” (Nature Communications, 2022).
# Structures can show the parent of a compound that is named as a salt. ± gives the standard deviation of the averaged measurements.
# Legend:
# Experiment in all cases: growth (OD600 after 10 h); higher = more growth (less inhibition)
# [1] = system: E. coli TESEC Alr+ wild-type control; settings: compound 0.1 mM; raw OD600 reference: median of DMSO wells 0.241, cell-free background 0.041
# Procedure: (§1)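 TESEC Mtb Alr E. coli, or the Alr+ wild-type control, in 384-well plates with Prestwick library compounds at 0.1 mM and 1% DMSO, across arabinose induction levels of 1E3 to 1E7 nM. Growth is read as OD600 after 10 h at 37 °C in triplicate biological replicates.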
# E. coli TESEC Mtb Alr [2] = settings: compound 0.1 mM
# Procedure: as §1
# E. coli TESEC Mtb Asd = settings: compound 0.1 mM
# Procedure: (§2)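 TESEC E. coli strains in which the native enzyme is deleted and replaced by arabinose-inducible Mtb Asd, DapB, CysH or TrpD, each grown in its selective medium. Strains were screened against the Prestwick library at 0.1 mM and 1% DMSO in 384-well format at low and high arabinose induction. Growth is read as OD600 after 10 h in triplicate.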
# E. coli TESEC Mtb DapB = settings: compound 0.1 mM
# Procedure: as §2
# [3] = system: E. coli TESEC Alr+ wild-type control; settings: compound 0.1 mM; raw OD600 reference: median of DMSO wells 0.49, cell-free background 0.052
# Procedure: (§3)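 TESEC Mtb Alr E. coli (ΔaraC ΔtolC ΔentC Δalr ΔdadX, arabinose-inducible Mtb Alr) or the Alr+ wild-type control strain, grown in defined M9-fructose medium without D-alanine in 96-well plates with Prestwick library compounds at 0.1 mM and 1% DMSO. Low Alr induction is 0.1 µM arabinose and high induction is 10 mM arabinose.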
# E. coli TESEC Mtb Alr [4] = settings: compound 0.1 mM; remark: listed apart in the source
# Procedure: as §3
# [5] = arabinose 1000 nM, raw OD600 reference: median of DMSO wells 0.294, cell-free background 0.041
# [6] = arabinose 10000 nM, raw OD600 reference: median of DMSO wells 0.264, cell-free background 0.041
# [7] = arabinose 100000 nM, raw OD600 reference: median of DMSO wells 0.201, cell-free background 0.041
# [8] = arabinose 1000000 nM, raw OD600 reference: median of DMSO wells 0.193, cell-free background 0.041
# [9] = arabinose 10000000 nM, raw OD600 reference: median of DMSO wells 0.146, cell-free background 0.041
# [10] = arabinose induction (level): High, raw OD600 reference: median of DMSO wells 0.331, cell-free background 0.041
# [11] = arabinose induction (level): Low, raw OD600 reference: median of DMSO wells 0.417, cell-free background 0.041
# [12] = arabinose induction (level): High, raw OD600 reference: median of DMSO wells […], cell-free background 0.041
# [13] = arabinose induction (level): Low, raw OD600 reference: median of DMSO wells 0.227, cell-free background 0.041
# [14] = arabinose 100 nM, raw OD600 reference: median of DMSO wells 0.413, cell-free background 0.052
# [15] = arabinose 10000000 nM, raw OD600 reference: median of DMSO wells […], cell-free background 0.052
SMILES,growth [1],growth (E. coli TESEC Mtb Alr [2]; [5]),growth (E. coli TESEC Mtb Alr [2]; [6]),growth (E. coli TESEC Mtb Alr [2]; [7]),growth (E. coli TESEC Mtb Alr [2]; [8]),growth (E. coli TESEC Mtb Alr [2]; [9]),growth (E. coli TESEC Mtb Asd; [10]),growth (E. coli TESEC Mtb Asd; [11]),growth (E. coli TESEC Mtb DapB; [12]),growth (E. coli TESEC Mtb DapB; [13]),growth [3],growth (E. coli TESEC Mtb Alr [4]; [14]),growth (E. coli TESEC Mtb Alr [4]; [15])
CCCOc1ccc(C(=O)OCCN(CC)CC)cc1N [Proparacaine hydrochloride],0.228 ± 0.0033,0.308 ± 0.017,0.268 ± 0.013,0.196 ± 0.0096,0.17 ± 0.0027,0.153 ± 0.0029,0.46 ± 0.0053,0.426 ± 0.025,0.187 ± 0.0041,0.231 ± 0.021,0.469 ± 0.043,0.408 ± 0.017,0.354 ± 0.024
O=c1[nH]cnc2c1ncn2[C@H]1CC[C@@H](CO)O1 [Didanosine],0.18 ± 0.011,0.293 ± 0.023,0.27 ± 0.0051,0.16 ± 0.015,0.149 ± 0.0069,0.199 ± 0.0058,0.157 ± 0.0043,0.165 ± 0.013,0.18 ± 0.011,0.196 ± 0.048,0.503 ± 0.045,0.425 ± 0.0085,0.225 ± 0.019
CCOCCn1c(N2CCCN(C)CC2)nc2ccccc21 [Emedastine],0.223 ± 0.007,0.288 ± 0.0092,0.25 ± 0.0071,0.211 ± 0.052,0.164 ± 0.0048,0.135 ± 0.004,0.291 ± 0.075,0.328 ± 0.058,0.205 ± 0.018,0.211 ± 0.019,0.514 ± 0.081,0.415 ± 0.012,0.337 ± 0.013
CS(=O)(=O)c1ccc([C@@H](O)[C@@H](CO)NC(=O)C(Cl)Cl)cc1 [Thiamphenicol],0.0517 ± 0.0013,0.0511 ± 0.0029,0.0394 ± 0.00036,0.0517 ± 0.0013,0.0395 ± 0.0001,0.055 ± 0.0011,0.0715 ± 0.0096,0.0618 ± 0.0034,0.0792 ± 0.0018,0.0622 ± 0.0072,0.206 ± 0.015,0.301 ± 0.012,0.086 ± 0.0081
CN1CCc2cccc3c2[C@H]1Cc1ccc(O)c(O)c1-3 [R(-) Apomorphine hydrochloride hemihydrate],0.0618 ± 0.002,0.292 ± 0.0093,0.254 ± 0.0078,0.181 ± 0.019,0.0652 ± 0.0022,0.14 ± 0.0033,0.152 ± 0.027,0.147 ± 0.066,0.16 ± 0.0062,0.174 ± 0.021,0.467 ± 0.025,0.407 ± 0.0077,0.199 ± 0.11
O=C(O)COCCN1CCN(C(c2ccccc2)c2ccc(Cl)cc2)CC1 (stereo not given) [Cetirizine dihydrochloride],0.21 ± 0.0098,0.275 ± 0.0074,0.25 ± 0.006,0.218 ± 0.017,0.183 ± 0.0077,0.14 ± 0.0034,0.223 ± 0.017,0.273 ± 0.045,0.168 ± 0.013,0.199 ± 0.019,0.655 ± 0.047,0.41 ± 0.014,0.349 ± 0.022
CC(C)(C(=O)O)c1ccc(C(O)CCCN2CCC(C(O)(c3ccccc3)c3ccccc3)CC2)cc1 (stereo not given) [Fexofenadine HCl],0.228 ± 0.0075,0.314 ± 0.0088,0.285 ± 0.0078,0.212 ± 0.017,0.184 ± 0.011,0.157 ± 0.0041,0.235 ± 0.015,0.348 ± 0.069,0.201 ± 0.025,0.266 ± 0.036,0.567 ± 0.054,0.431 ± 0.0065,0.309 ± 0.013
CC[C@H]1OC(=O)[C@H](C)[C@@H](O[C@H]2C[C@@](C)(OC)[C@@H](O)[C@H](C)O2)[C@H](C)[C@@H](O[C@@H]2O[C@H](C)C[C@H](N(C)C)[C@H]2O)[C@](C)(O)C[C@@H](C)/C(=N\OCOCCOC)[C@H](C)[C@@H](O)[C@]1(C)O [Roxithromycin],0.0423 ± 0.0011,0.0412 ± 0.00062,0.04067 ± 0.00015,0.0421 ± 0.0001,0.04023 ± 0.00015,0.0439 ± 0.002,0.0582 ± 0.0066,0.205 ± 0.25,0.0507 ± 0.0027,0.0505 ± 0.00097,0.05257 ± 0.00029,0.0564 ± 0.0015,0.0513 ± 0.00036
CC(=C(CCO)SSCC1CCCO1)N(C=O)Cc1cnc(C)nc1N (stereo in doubt) [Fursultiamine Hydrochloride],0.245 ± 0.0085,0.313 ± 0.0078,0.282 ± 0.0063,0.208 ± 0.023,0.22 ± 0.0094,0.132 ± 0.0026,0.215 ± 0.0087,0.275 ± 0.052,0.195 ± 0.024,0.247 ± 0.012,0.583 ± 0.044,0.399 ± 0.013,0.323 ± 0.019
Clc1ccc2c(c1)CCc1cccnc1C2=C1CCNCC1 [Desloratadine],0.2 ± 0.015,0.211 ± 0.0061,0.256 ± 0.0088,0.163 ± 0.0094,0.153 ± 0.0064,0.145 ± 0.0037,0.149 ± 0.023,0.251 ± 0.026,0.216 ± 0.033,0.215 ± 0.031,0.545 ± 0.014,0.398 ± 0.0076,0.288 ± 0.016
CO[C@@H]1[C@@H](OC(N)=O)[C@@H](O)[C@H](Oc2ccc3c(O)c(NC(=O)c4ccc(O)c(CC=C(C)C)c4)c(=O)oc3c2C)OC1(C)C [Novobiocin sodium salt],0.0431 ± 0.00086,0.0437 ± 0.0029,0.0409 ± 0.0007,0.0461 ± 0.0025,0.0415 ± 0.00082,0.0423 ± 0.00026,0.0533 ± 0.0015,0.0535 ± 0.0063,0.05077 ± 0.0005,0.0501 ± 0.00055,0.0556 ± 0.0007,0.0617 ± 0.0036,0.052 ± 0.0006
CC(=O)NS(=O)(=O)c1ccc(N)cc1 [Sulfacetamide sodic hydrate],0.265 ± 0.006,0.313 ± 0.029,0.261 ± 0.0078,0.237 ± 0.011,0.187 ± 0.02,0.151 ± 0.0041,0.375 ± 0.022,0.407 ± 0.063,0.188 ± 0.0037,0.232 ± 0.048,0.486 ± 0.053,0.406 ± 0.013,0.353 ± 0.018
CCN(CC)CCOCCOC(=O)C1(c2ccccc2)CCCC1 [Carbetapentane citrate],0.203 ± 0.0053,0.275 ± 0.015,0.249 ± 0.0094,0.191 ± 0.03,0.133 ± 0.004,0.161 ± 0.0033,0.153 ± 0.017,0.294 ± 0.064,0.185 ± 0.021,0.199 ± 0.011,0.539 ± 0.035,0.41 ± 0.0084,0.288 ± 0.012
COC(=O)C1=C(C)NC(C)=C(C(=O)OCCN(C)Cc2ccccc2)C1c1cccc([N+](=O)[O-])c1 (stereo not given) [Nicardipine hydrochloride],0.0481 ± 0.0012,0.0453 ± 0.0013,0.04637 ± 0.00021,0.049 ± 0.0015,0.045 ± 0.0027,0.0566 ± 0.0042,0.054 ± 0.0024,0.0558 ± 0.0072,0.107 ± 0.079,0.0547 ± 0.0015,0.0588 ± 0.0012,0.3938 ± 0.0022,0.0545 ± 0.0036
Nc1ccc(O)c(C(=O)O)c1 [Mesalamine],0.2446 ± 0.0018,0.287 ± 0.014,0.278 ± 0.0044,0.2 ± 0.011,0.21 ± 0.0038,0.144 ± 0.0074,0.339 ± 0.052,0.362 ± 0.061,0.195 ± 0.024,0.213 ± 0.021,0.554 ± 0.11,0.416 ± 0.0084,0.363 ± 0.011
